Bioassay records from PubChem BioAssay.
Six1-Eya2 inh = qHTS Assay for Inhibitors of the Six1/Eya2 Interaction. AlphaScreen GST-Six1/His-Eya2 binding, biochemical; hits give low values. activity change, % (test concentration not listed). hit rate 0.56% among 360,000. AID 651725, 2012; in the data active = activity change below about -65%; inconclusive = mostly about -30% to -63%
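Homogeneous AlphaScreen proximity assay pairing GST-Six1 with His-tagged Eya2 (added as 5X mix: 250 nM and 500 nM) in 50 mM Tris pH 8.0, 300 mM NaCl, 1 mM TCEP. Glutathione donor and nickel acceptor beads; 1 h, 37 °C, dark.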
CtBP-E1A blk = qHTS Assay for Inhibitors of the CtBP/E1A Interaction; activity change, % (no concentration beside the values); hit rate 0.49% among 340,000; CtBP / adenovirus E1A interaction (AlphaScreen); AlphaScreen GST-E1A/His-CtBP binding, 1536-well; hits give low values; AID 651724, 2012; in the data active = activity change below about -65%; inconclusive = mostly about -30% to -63%
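Protein mix (5X: 125 nM each GST-E1A, His-CtBP) was incubated with pinned compound 2 h at 37 deg C in dark, in 50 mM Tris pH 8.0 buffer with 300 mM NaCl. Glutathione donor and nickel acceptor beads followed; AlphaScreen signal read after 1 h.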
TDP1 cell CPT = qHTS for Inhibitors of human tyrosyl-DNA phosphodiesterase 1 (TDP1): qHTS in cells in presence of CPT | hit rate 12% among 420,000 | Potency, µM (doses to about 46.2 µM), actives largely listed as inhibitors | AID 686979, 2013 | chicken DT40 Tdp1-/-;hTDP1 cells + 20 nM CPT, ATP luminescence, 48 h; note: nearly all actives have a fitted effect of over 55% in size
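Chicken DT40 Tdp1-/- cells complemented with human TDP1, 400 cells/well, exposed to compounds plus 20 nM camptothecin for at least 48 h at 37 C; viability read as ATP content by CellTiter-Glo luminescence.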
TDP1 inh = qHTS Assay for Inhibitors of Tyrosyl-DNA Phosphodiesterase (TDP1); Tyrosyl-DNA phosphodiesterase 1 (Homo sapiens), Q9NUW8; recombinant TDP1, AlphaScreen DNA substrate cleavage; Potency, µM (titrated, usually from 130 µM), most hits filed as inhibitors; hit rate 0.28% among 350,000; AID 485290, 2010; note: nearly all actives have a fitted effect of over 40% in size
Target sequence (Q9NUW8 whole entry, looked up): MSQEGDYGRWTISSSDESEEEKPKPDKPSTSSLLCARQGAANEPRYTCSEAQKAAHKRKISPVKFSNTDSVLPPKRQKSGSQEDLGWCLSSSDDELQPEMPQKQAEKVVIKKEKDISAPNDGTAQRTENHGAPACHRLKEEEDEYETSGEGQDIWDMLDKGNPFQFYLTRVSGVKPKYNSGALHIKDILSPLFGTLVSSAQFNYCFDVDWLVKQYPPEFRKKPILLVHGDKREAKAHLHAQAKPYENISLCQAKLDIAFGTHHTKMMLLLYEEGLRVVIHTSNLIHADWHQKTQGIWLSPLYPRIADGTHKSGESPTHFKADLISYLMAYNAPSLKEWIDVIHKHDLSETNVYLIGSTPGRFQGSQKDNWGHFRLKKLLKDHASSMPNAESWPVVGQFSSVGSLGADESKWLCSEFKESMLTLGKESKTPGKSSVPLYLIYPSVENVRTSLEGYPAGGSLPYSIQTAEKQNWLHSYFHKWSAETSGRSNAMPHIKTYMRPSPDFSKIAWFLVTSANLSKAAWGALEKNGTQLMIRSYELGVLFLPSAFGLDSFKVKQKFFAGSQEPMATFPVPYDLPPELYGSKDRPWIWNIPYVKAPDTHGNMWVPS
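Steps: enzyme plus compound, 15 min RT; add biotin/phosphotyrosine-FITC oligonucleotide (15 nM final), react 5 min; add donor/acceptor beads (10 ug/ml final), 10 min; read AlphaScreen. Tdp1 at 1 nM final.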
TDP1 cell noCPT = qHTS for Inhibitors of human tyrosyl-DNA phosphodiesterase 1 (TDP1): qHTS in cells in absence of CPT | DT40 Tdp1-/- hTDP1 cells, no CPT, ATP luminescence, 48 h | Potency, µM (series often up to 46.2 µM), most hits filed as inhibitors | hit rate 15% among 420,000 | AID 686978, 2013; note: nearly all actives have a fitted effect of over 55% in size
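Seeded 400 DT40-hTDP1 cells/well (vehicle DMSO, no 20 nM CPT); pinned compounds; ≥48 hr at 37 °C; CellTiter-Glo luminescence as viability measure.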
IL1B secr inh = qHTS for Inhibitors of Inflammasome Signaling: IL-1-beta AlphaLISA Primary Screen; THP-1 LPS/ATP IL-1B secretion, AlphaLISA, 16 h; hits give low values; activity change, % at 57.5 µM; hit rate 4.7% among 360,000; AID 743279, 2014; in the data active = activity change below about -50%; inconclusive = mostly about -30% to -49%
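THP-1 cells pretreated 1 hr with compounds (up to 57.5 uM final), then stimulated with LPS (250 ng/mL final) plus ATP (1.25 mM final); secreted IL-1B measured by AlphaLISA after 16 hr, decreased signal indicating inhibition.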
Large screens that a line does not name were inactive. Hits are enriched below; roughly 18% of the tested compounds scored in any of these assays. Unless noted, calls come from the whole dose curve; as a rule, active = well fitted curve in the direction sought with a large enough effect; inconclusive = small, poorly fitted or top-dose-only effect, or another doubt; inactive = no such curve, though single readings can be large; an effect the other way counts as inactive or inconclusive.

CC1=C(C(=O)N(C)C)CC(CC(=O)NC(c2ccccc2)c2ccccc2)C(=O)N1Cc1ccc(F)cc1 (stereo not drawn)	TDP1 cell CPT inconclusive, TDP1 cell noCPT 18.4µM (no result: TDP1 inh)
CC(=O)NC(NC(=S)Nc1ccccc1Br)C(Cl)(Cl)Cl (stereo not drawn)	none
O=P(COCCOCP(=O)(c1ccccc1)c1ccccc1)(c1ccccc1)c1ccccc1	none
O=C1C=C(c2ccc3c(c2)OCO3)C[C@@H](c2ccc3c(c2)OCO3)C1	none
Cn1c(=N)c(S(=O)(=O)c2ccccc2)cc2c(=O)n3ccccc3nc21	Six1-Eya2 inh inconclusive, CtBP-E1A blk -70
CCCCCc1cc(=O)oc2c(C(CCN3CCCCC3)c3ccc(OC)cc3)c(OC)cc(OC)c12 (stereo not drawn)	TDP1 cell CPT inconclusive, TDP1 cell noCPT 16µM, IL1B secr inh inconclusive
CCC(C)NC(=O)CSc1nc2c(sc(=S)n2Cc2ccco2)c(=O)n1-c1ccccc1 (stereo not drawn)	TDP1 cell noCPT inconclusive
C[C@H](CO)N1C[C@H](C)[C@@H](CN(C)S(=O)(=O)c2cccc(C#N)c2)OCc2cnnn2CCCC1=O	none (no result: TDP1 inh)
CN(C)/C=C1/Sc2ccccc2C1=O	none
CCOc1cc(CNCCc2ccc(S(N)(=O)=O)cc2)cc(Cl)c1OCc1ccccc1	TDP1 cell CPT 13µM, TDP1 cell noCPT inconclusive, IL1B secr inh -81
N#Cc1ccc(OCC(=O)N2CCN(S(=O)(=O)c3ccc(Cl)s3)CC2)cc1	TDP1 cell CPT 16.4µM, TDP1 cell noCPT inconclusive, IL1B secr inh inconclusive
CCCOC(=O)/C(=C\C=C\c1ccco1)NC(=O)c1ccccc1	TDP1 cell CPT 13µM, TDP1 cell noCPT 21µM
Cn1c(=O)[nH]c(=O)c2[nH]c(NCCCN3CCOCC3)nc21	none
Cc1ccc(-c2nc(-c3ccccc3)no2)c(Cl)c1	TDP1 cell CPT inconclusive, TDP1 inh 56µM
CC(C)N(C(=O)CN1CCC(c2nc3ccccc3[nH]2)CC1)C(C)C	none (no result: CtBP-E1A blk)
Cc1ccc(CCNC(=O)c2nn(C)c3c2CSc2ccccc2-3)cc1	none (no result: Six1-Eya2 inh, CtBP-E1A blk, IL1B secr inh)
O=C(C1CC1)N1CCC(C(O)(c2ccccc2)c2ccccc2)CC1	none
O=C(NCc1ccccc1C(F)(F)F)c1cccc2c1C(=O)c1ccc(N3CCC(N4CCCCC4)CC3)cc1S2(=O)=O	TDP1 cell CPT 2.3µM, TDP1 cell noCPT 3.7µM, IL1B secr inh -103 (no result: TDP1 inh)
COC(=O)C1CCN(c2nc3ccccc3nc2C(C#N)C(=O)NCCc2ccccc2)CC1 (stereo not drawn)	TDP1 cell CPT inconclusive, TDP1 cell noCPT inconclusive
CCN1CCN(S(=O)(=O)c2ccc(Cl)c(C(=O)N(CC(C)C)C3CCS(=O)(=O)C3)c2)CC1 (stereo not drawn)	none (no result: TDP1 inh)
O=S(=O)(Nc1cccc(S(=O)(=O)N2CCCC2)c1)c1ccc(Br)cc1	none (no result: TDP1 inh)
CC(/C=C\c1ccccc1)=C/C(=O)O	none
CCOC(=O)[C@]12CCC=C1N(Cc1cccc3ccccc13)C(=O)[C@H](CC(=O)NCCCCc1ccccc1)C2	TDP1 cell CPT 23.1µM, TDP1 cell noCPT 16.4µM, IL1B secr inh -70.5 (no result: TDP1 inh)
CCCOc1cccc(C(=O)Nc2ccc(-c3nc4ccccc4o3)cc2)c1	TDP1 cell CPT inconclusive, TDP1 cell noCPT 13µM (no result: Six1-Eya2 inh, CtBP-E1A blk, IL1B secr inh)
CCC(=O)N1c2ccccc2C(N(C(=O)CC)c2ccccc2)CC1C (stereo not drawn)	TDP1 cell CPT inconclusive, TDP1 cell noCPT 9.2µM (no result: TDP1 inh)
O=C(COC(=O)CC1c2ccccc2CCN1S(=O)(=O)c1ccccc1)Nc1ccccc1 (stereo not drawn)	TDP1 cell CPT inconclusive, TDP1 cell noCPT 21µM
